High-throughput results from PubChem.
GLP1R cytotox – cytotoxic in the GLP-1 receptor inverse agonist counter-screen; HEK293 cAMP-luciferase reporter cells, luminescence, 24 h; Potency, µM (doses to about 38.3 µM), inactives show at the highest dose activity change, negative = inhibition, hits mostly inhibitors; 410,000 tested, 0.13% active;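 further: loss of luciferase light is scored as toxicity; on the % scale 0 is the no-effect control and ±100 the full control effect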
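Luminescence readout: signal drop marks cytotoxicity. Plated cells grew 12 h at 37 °C, 5% CO2, received 23 nL compound for 24 h, then got luciferase reagent, read after 12 min at RT.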
PTHR1 ag – agonists of human PTHR1 parathyroid hormone receptor. Q03431. HEK293 GP2 PTHR1 cells, GloSensor cAMP luminescence, 1 h. Potency, µM (series often up to 115 µM), for the others: at the highest dose activation, most hits filed as activators. 410,000 tested, 0.075% active. AID 743266; further: nearly all actives have a fitted effect of over 55% in size
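HEK-293-derived GP2 cells expressing PTHR1 and a GloSensor cAMP reporter, 3,000/well, plated overnight, given luciferin plus IBMX (each 0.5 mM as added) for 1 h at 37 °C, then compound for 1 h at 37 °C. Luminescence was read after 15 min at room temperature.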
GLP-1R agonist – activates the human GLP-1 receptor | P43220 | HEK293 GLP-1R CRE-luciferase, luminescence, 4-6 h; cells express a hypersensitive GLP-1R form | Potency, µM (doses to about 45.6 µM), without a hit: at the top dose activation, hits mostly activators | 380,000 tested, 0.007% active; further: % of control where 0% means no effect
Target sequence (P43220 whole entry, looked up): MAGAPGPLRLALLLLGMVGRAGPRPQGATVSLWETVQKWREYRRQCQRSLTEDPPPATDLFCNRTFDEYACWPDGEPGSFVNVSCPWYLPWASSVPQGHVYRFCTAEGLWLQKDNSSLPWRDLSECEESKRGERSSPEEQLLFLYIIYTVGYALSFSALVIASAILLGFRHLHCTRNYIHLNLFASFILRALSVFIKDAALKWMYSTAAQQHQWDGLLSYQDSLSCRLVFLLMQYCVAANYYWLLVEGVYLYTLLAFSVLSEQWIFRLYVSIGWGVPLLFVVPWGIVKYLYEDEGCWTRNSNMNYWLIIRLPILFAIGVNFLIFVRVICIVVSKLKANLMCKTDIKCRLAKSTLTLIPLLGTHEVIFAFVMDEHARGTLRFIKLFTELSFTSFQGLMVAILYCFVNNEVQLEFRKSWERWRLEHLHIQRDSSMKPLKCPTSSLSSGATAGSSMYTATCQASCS
GLP-1R inv ag – GLP-1 receptor (human) inverse agonism | Potency, µM (highest dose often 38.3 µM), inactives show top-dose activity change, negative = inhibition, usual class: inhibitors | 410,000 tested, 1.6% active | AID 624417 | HEK293 GLP-1R CRE-luciferase, luminescence, 24 h; GLP-1R form is constitutively active | P43220; further: on the % scale 0 is the no-effect control and ±100 the full control effect; nearly all actives have a fitted effect of over 55% in size
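HEK293 cells stably co-expressing constitutively active GLP-1R and a cAMP-responsive luciferase reporter were seeded in DMEM with 10% Nu serum, given compounds after 12 h, and incubated 24 h at 37 deg C. Luminescence was then read.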
An asterisk follows results filed as active; i = inactive; ? = inconclusive; / = no result shown; [ ] = remark or other dose. Only some compounds are listed: those with a hit (about 1.7% of all), similar ones and a draw of the others. The call rests on the fitted dose curve; in most records, active means well fitted curve in the direction sought with a large enough effect; inconclusive means small, poorly fitted or top-dose-only effect, or another doubt; inactive means no such curve, though single readings can be large; an effect the other way counts as inactive or inconclusive. Potency means the concentration at half of the fitted maximal effect.

SMILES	GLP1R cytotox	PTHR1 ag	GLP-1R agonist	GLP-1R inv ag
CC1C(=O)N(Cc2ccc([N+](=O)[O-])cc2)c2ccccc2N1C(=O)c1c(F)cccc1F (configuration not stated)	0.8%	-74.1%	3.6%	10µM*
CCCC(c1nnnn1Cc1ccco1)N1CCN(c2cc(Cl)ccc2C)CC1 (configuration not stated)	-0.9%	-4.6%	6.1%	5.01µM*
CCN(CC)c1ncnc2c1ncn2[C@H]1CN(Cc2ccccc2)C[C@@H](CO)O1	1.7%	4.7%	21.2%	48.5%
O=C(NC(c1ccc(F)cc1)c1ccc2ccccc2n1)C1CCN(CCOc2ccc(Cl)cc2Cl)CC1 (configuration not stated)	11.2µM*	i	-5.9%	?
CCC(C)NC(=O)CSc1ccc(S(=O)(=O)N(C)C2CCCCC2)cn1 (configuration not stated)	-20.4%	-6.0%	4.4%	?
CCOc1ccccc1NC(=O)c1c(NCc2cccs2)sc2c1CCCCC2	-14.5%	-24.3%	/	12.6µM*
COc1ccc(S(=O)(=O)c2c(SC)nn(CC(=O)Nc3ccc(C)c(Cl)c3)c2N)cc1	-24.7%	-6.3%	/	?
CCN(CC(=O)Nc1ccccc1C(F)(F)F)C(=O)c1cccc(N2C(=O)CCC2=O)c1	23.0%	i	-14.8%	21.4%
COc1ccc(-n2cc(CNCCc3ncc(C)[nH]3)c(-c3ccccc3Cl)n2)cc1	-2.4%	i	6.3%	?
O=C(CC(c1ccco1)C1CCCCC1=O)c1ccccc1 (configuration not stated)	-6.7%	i	0.6%	?
Cc1cc(C)cc(NC(=S)N=Nc2c(O)n(C)c3ccc(S(=O)(=O)N4CCOCC4)cc23)c1	?	i	1.3%	?
CC(Oc1cccc(Cl)c1)C(=O)Nc1cc(S(=O)(=O)N2CCOCC2)ccc1N1CCCCC1 (configuration not stated)	0.4%	i	16.7%	10µM*
Cn1cc([C@@H]2C[C@H]3CN(Cc4cccc(Cl)c4)C(=O)[C@]34CCCN24)c2ccccc21	-24.4%	-50.4%	0.5%	?
Cc1c(C(=O)N2CCN(C(c3ccccc3)c3ccccc3)CC2)oc2ccccc12	19.0%	-15.5%	-6.7%	4.47µM*
Cc1ccc(C)c(N2CCN(C(C(=O)NC3CCCC3)c3ccco3)CC2)c1 (configuration not stated)	2.6%	-19.1%	/	2.4%
CC(C)(C)c1ccc(CSC2=Nc3ccccc3C3=NC(CC(=O)NCc4cccs4)C(=O)N23)cc1 (configuration not stated)	13.3%	i	/	10µM*
O=C(CN(c1ccc(Cl)cc1)S(=O)(=O)c1ccccc1)N/N=C/c1ccco1	-2.0%	-3.7%[57.5 µM]	-9.7%	?
CCOc1cccc2sc(N(CCCN(C)C)C(=O)c3ccc(S(=O)(=O)N(C)Cc4ccccc4)cc3)nc12	?	-17.7%	-19.3%	?
Cc1ccc(Nc2nc(-c3ccc(S(=O)(=O)N4CCCC4)cc3)cs2)cc1C	-32.9%	-1.9%[57.5 µM]	2.6%	?
COc1cccc(/C=C2\SC(=S)N(CCCC(=O)N3CCCCC3)C2=O)c1	5.4%	-23.4%	-4.5%	?
CCO/C=C/C(O)(CNC(=O)c1ccc(C(C)(C)C)cc1)C(F)(F)F (configuration not stated)	-17.5%	-17.9%	-2.5%	8.91µM*
CCOC(=O)CC(NC(=O)CCc1c(C)nc2c(c1C)c(=O)n(C)c(=O)n2C)c1ccc(OCC)c(OC)c1 (configuration not stated)	3.4%	-45.4%	-2.3%	-9.8%
Cc1ccccc1S(=O)(=O)N1C(c2ccc(Cl)c(Cl)c2)CC=C(C(=O)O)C1c1cccc(Br)c1 (configuration not stated)	-19.7%	i	/	10µM*
CC(=O)c1ccc(OCc2cc(C(=O)N(C)Cc3ccccn3)no2)cc1	3.8%	-20.6%	-8.8%	9.5%
CCC(C)C(=O)N1c2ccccc2C(=C2SC(C(=O)OC)=C(C(=O)OC)S2)C(=S)C1(C)C (configuration not stated)	9.7%	-82.6%	-1.1%	10µM*
SMILES	GLP1R cytotox	PTHR1 ag	GLP-1R agonist	GLP-1R inv ag
O=C(c1ccc(Br)cc1)C(CN1CCOCC1)c1ccccc1 (configuration not stated)	?	-45.6%	-5.8%	?
CCCS(=O)(=O)c1ncc(Cl)c(C(=O)N(Cc2ccccc2)Cc2ccco2)n1	10µM*	-93.3%	/	12.6µM*
COc1ccc(Cl)cc1C(=O)NCC(C)C	2.0%	i	0.0%	16.7%
COc1ccc(CCC(=O)NCCOc2ccc(C)cc2)cc1	-3.0%	i	2.3%	1.78µM*
COc1ccc(OC)c(NC(=O)NCc2ccc(F)cc2)c1	2.2%	i	-3.8%	-4.9%
COc1cccc(OC)c1C(=O)NC(C)C12CC3CC(CC(C3)C1)C2 (configuration not stated)	2.9%	i	-5.0%	8.91µM*
Cc1cnc(C=O)c2cccc([N+](=O)[O-])c12	-5.1%	-34.8%	16.0%	-0.9%
COc1cc(-c2nc3ccc(Cl)cn3c2Nc2ccc3c(c2)OCO3)ccc1O	0.0%	i	/	?
CC(C)(C)c1cc(NC(=O)C2(C)CCN2C(=O)c2ccccc2CCc2ccccc2)no1 (configuration not stated)	5.3%	-47.8%	0.2%	8.91µM*
Cc1c(Br)c([N+](=O)[O-])nn1C(C)C(=O)N1CCCc2ccccc21 (configuration not stated)	-22.0%	-25.1%	-3.7%	10µM*
CN1CCN(CCOC2Cc3ccccc3Sc3ccc(Cl)cc32)CC1 (configuration not stated)	?	?	-25.2%	8.91µM*
Cc1ccc([C@@H]2CC=C(C(=O)O)[C@H](c3ccc(Cl)cc3)N2S(=O)(=O)c2ccccc2C)cc1	-18.5%	-28.7%	-3.2%	8.91µM*
CCOC(=O)N1CCC(NC(=O)c2ccc3c(c2)N(Cc2ccccc2)CCS3)CC1	-12.0%	-21.3%	7.0%	?
COc1ccc(N(Cc2cccs2)C(=O)COc2ccc([N+](=O)[O-])cc2)cc1	3.1%	-25.8%	/	?
O=C(CCCCn1c(=O)[nH]c2ccccc2c1=O)N1CCN(c2cccc(C(F)(F)F)c2)CC1	?	-34.2%	-10.5%	10µM*
CC(C)S(=O)(=O)c1csc(NC(=O)Nc2cccc([N+](=O)[O-])c2)c1Cl	0.3%	i	1.0%	-1.4%
Cc1ccc(S(=O)(=O)N2CCCC2)cc1[N+](=O)[O-]	0.2%	i	-2.9%	9.8%
Cc1cccc2c(C(=O)O)c3cccc(C)c3nc12	35.2%	-15.1%	-1.0%	2.1%
Cc1c(Cl)cccc1NC(=O)N1CCCN(c2nc(-c3ccccc3)ns2)CC1	-4.6%	-20.9%	5.6%	5.01µM*
Cc1ccc(CCNC(=O)C2CCN(c3nnc(C)c4c(C)n(-c5ccccc5)nc34)CC2)cc1	0.8%	-0.9%	/	16.8%
CCOC(=O)c1c(NC(=O)CSc2nnc(Cc3ccccc3)o2)sc(C)c1C	-6.2%	-0.6%[57.5 µM]	16.9%	?
Cc1cc(NC(=O)c2cc([N+](=O)[O-])ccc2Cl)no1	-15.4%	i	-8.4%	?
[2H]c1c([2H])c([2H])c2c([nH]c(=S)n2C2CCN(CCCC(=O)c3ccc(F)cc3)CC2)c1[2H]	/	/	11.5%	/
CC(C)c1nn2c(=O)cc(COC(=O)c3cccs3)nc2s1	2.5%	-29.1%	/	-11.8%
CC(/C=N/NC(=O)Cn1nccc1C)=C\c1ccc(C(C)C)cc1	-1.1%	-5.9%	13.1%	11.2µM*
O=C(O)COc1ccccc1/C=N/NC(=O)c1cc2ccccc2cc1O	-6.8%	25.1µM*	-1.4%	-5.9%
Cc1cc(C(=O)Cn2nc(C(=O)O)c3ccccc3c2=O)c(C)n1CCc1ccc(Cl)cc1	-2.8%	-22.6%	3.1%	3.1%
COC(=O)c1c(NC(=O)CSc2nnc(-c3ccco3)n2Cc2ccccc2)sc(C)c1C	0.0%	i	-0.5%	12.6µM*
